# Reference: PMC5540273 (PLoS ONE, 2017)
# Several values for one entry are separate records, joined by “and”; a condition that tells them apart may be missing. Equal entries are not always repeated. Where two headings read alike, the source gives them in different places.
# Experiments:
# FLT3 = settings: concentration: 1 μM, replicates: in singlicate; n = 1
# FLT4 = settings: n = 1
# FRK = settings: concentration: 1 μM, replicates: in singlicate; n = 1
# FYN = settings: n = 1
# GAK = settings: n = 1
# GCN2(Kin.Dom.2,S808G) = system: T1, GCN2(Kin.Dom.2,S808G); settings: n = 1
# T1 construct: gene EIF2AK4
# GRK1 = settings: concentration: 1 μM, replicates: in singlicate; n = 1
# GRK2 = system: T2, GRK2; settings: concentration: 1 μM, replicates: in singlicate; n = 1
# T2 construct: gene ADRBK1
# GRK3 = system: T3, GRK3; settings: n = 1
# T3 construct: gene ADRBK2
# GRK4 = settings: n = 1
# GRK7 = settings: concentration: 1 μM, replicates: in singlicate; n = 1
# GSK3A = settings: n = 1
# GSK3B = settings: n = 1
# HASPIN = system: T4, HASPIN; settings: concentration: 1 μM, replicates: in singlicate; n = 1
# T4 construct: gene GSG2
# HCK = settings: concentration: 1 μM, replicates: in singlicate; n = 1
# HIPK1 = settings: concentration: 1 μM, replicates: in singlicate; n = 1
# HIPK2 = settings: concentration: 1 μM, replicates: in singlicate; n = 1
# HIPK3 = settings: n = 1
# HIPK4 = settings: n = 1
# HPK1 = settings: n = 1
# [1] = concentration: 1 μM, replicates: in singlicate
# [2] = concentration: 1 μM,replicates: in singlicate, 1 µM
# 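Further: KINOMEscan kinase panel screen.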
smiles,measurement,setting,value
Nc1ncnc2[nH]c(-c3ccccc3)nc12 [AH5015],%Inh,FLT3,0%
same,%Inh,FLT4; [1],0%
same,%Inh,FRK,13%
same,%Inh,FYN; [1],39%
same,%Inh,GAK; [1],44%
same,%Inh,"GCN2(Kin.Dom.2,S808G); [1]",27%
same,%Inh,GRK1,0%
same,%Inh,GRK2,0%
same,%Inh,GRK3; [1],49%
same,%Inh,GRK4; [1],0%
same,%Inh,GRK7,0%
same,%Inh,GSK3A; [1],21%
same,%Inh,GSK3B; [1],23%
same,%Inh,HASPIN,59%
same,%Inh,HCK,0%
same,%Inh,HIPK1,19%
same,%Inh,HIPK2,0%
same,%Inh,HIPK3; [1],39%
same,%Inh,HIPK4; [1],21%
same,%Inh,HPK1; [1],39%
O=C(Nc1n[nH]c2nc(-c3nccs3)c(Br)cc12)C1CCCC1 [SB-742609],%Inh,FLT3,44%
same,%Inh,FLT4; [1],19%
same,%Inh,FRK,24%
same,%Inh,FYN; [1],23%
same,%Inh,GAK; [1],2%
same,%Inh,"GCN2(Kin.Dom.2,S808G); [1]",5%
same,%Inh,GRK1,0%
same,%Inh,GRK2,0%
same,%Inh,GRK3; [1],66%
same,%Inh,GRK4; [1],11%
same,%Inh,GRK7,0%
same,%Inh,GSK3A; [1],96.8%
same,%Inh,GSK3B; 1 µM,59%
same,%Inh,HASPIN,0%
same,%Inh,HCK,0%
same,%Inh,HIPK1,0%
same,%Inh,HIPK2,0%
same,%Inh,HIPK3; [1],20%
same,%Inh,HIPK4; [1],8%
same,%Inh,HPK1; [1],33%
COc1ccc2nc(-c3cccc(C)n3)nc(Nc3ccncc3)c2c1 [GSK204919],%Inh,FLT3,0%
same,%Inh,FLT4; [1],5%
same,%Inh,FRK,9%
same,%Inh,FYN; [1],13%
same,%Inh,GAK; [1],8%
same,%Inh,"GCN2(Kin.Dom.2,S808G); [1]",0%
same,%Inh,GRK1,0%
same,%Inh,GRK2,0%
same,%Inh,GRK3; [1],43%
same,%Inh,GRK4; [1],0%
same,%Inh,GRK7,0%
same,%Inh,GSK3A; [1],0%
same,%Inh,GSK3B; [1],19%
same,%Inh,HASPIN,15%
same,%Inh,HCK,0%
same,%Inh,HIPK1,0%
same,%Inh,HIPK2,0%
same,%Inh,HIPK3; [1],11%
same,%Inh,HIPK4; [1],0%
same,%Inh,HPK1; [1],28%
COc1ccc(C2=C(Nc3cccc(C(=O)O)c3)C(=O)NC2=O)cc1 [SB-390765],%Inh,FLT3,23%
same,%Inh,FLT4; [1],15%
same,%Inh,FRK,0%
same,%Inh,FYN; [1],0%
same,%Inh,GAK; [1],8%
same,%Inh,"GCN2(Kin.Dom.2,S808G); [1]",0%
same,%Inh,GRK1,30%
same,%Inh,GRK2,0%
same,%Inh,GRK3; [1],50%
same,%Inh,GRK4; [1],14%
same,%Inh,GRK7,12%
same,%Inh,GSK3A; [1],7%
same,%Inh,GSK3B; 1 µM,31%
same,%Inh,HASPIN,28%
same,%Inh,HCK,8%
same,%Inh,HIPK1,8%
same,%Inh,HIPK2,16%
same,%Inh,HIPK3; [1],21%
same,%Inh,HIPK4; [1],21%
same,%Inh,HPK1; [1],0%
O=C(O)COc1ncnc2cc(-c3ccc4[nH]ncc4c3)sc12,%Inh,FLT3,2%
same,%Inh,FLT4; [1],2%
same,%Inh,FRK,100%
same,%Inh,FYN; [1],100%
same,%Inh,GAK; [1],4%
same,%Inh,"GCN2(Kin.Dom.2,S808G); [1]",0%
same,%Inh,GRK1,3%
same,%Inh,GRK2,20%
same,%Inh,GRK3; [1],23%
same,%Inh,GRK4; [1],0%
same,%Inh,GRK7,0%
same,%Inh,GSK3A; [1],25%
same,%Inh,GSK3B; [1],27%
same,%Inh,HASPIN,41%
same,%Inh,HCK,14%
same,%Inh,HIPK1,45%
same,%Inh,HIPK2,47%
same,%Inh,HIPK3; [1],47%
same,%Inh,HIPK4; [1],38%
same,%Inh,HPK1; [1],7%
Cc1ccc(-c2cc(-c3c[nH]nc3-c3ccccn3)ccn2)cc1 [GW684088],%Inh,FLT3,0%
same,%Inh,FLT4; [1],0%
same,%Inh,FRK,4%
same,%Inh,FYN; [1],0%
same,%Inh,GAK; [1],80%
same,%Inh,"GCN2(Kin.Dom.2,S808G); [1]",0%
same,%Inh,GRK1,8%
same,%Inh,GRK2,0%
same,%Inh,GRK3; [1],74%
same,%Inh,GRK4; [1],0%
same,%Inh,GRK7,0%
same,%Inh,GSK3A; [1],22%
same,%Inh,GSK3B; [1],2%
same,%Inh,HASPIN,35%
same,%Inh,HCK,0%
same,%Inh,HIPK1,7%
same,%Inh,HIPK2,0%
same,%Inh,HIPK3; [1],1%
same,%Inh,HIPK4; [1],0%
same,%Inh,HPK1; [1],24%
CCn1c(-c2cccnc2O)nc2cnccc21 [SB-736715],%Inh,FLT3,23%
same,%Inh,FLT4; [1],0%
same,%Inh,FRK,0%
same,%Inh,FYN; [1],0%
same,%Inh,GAK; [1],0%
same,%Inh,"GCN2(Kin.Dom.2,S808G); [1]",8%
same,%Inh,GRK1,0%
same,%Inh,GRK2,0%
same,%Inh,GRK3; [1],21%
same,%Inh,GRK4; [1],19%
same,%Inh,GRK7,0%
same,%Inh,GSK3A; [1],0%
same,%Inh,GSK3B; [1],0%
same,%Inh,HASPIN,0%
same,%Inh,HCK,0%
same,%Inh,HIPK1,11%
same,%Inh,HIPK2,0%
same,%Inh,HIPK3; [1],0%
same,%Inh,HIPK4; [1],0%
same,%Inh,HPK1; [1],4%
CN(C)CCN(C)C(=O)c1cc(-c2ccncc2)c(-c2ccc(Cl)c(O)c2)o1.Cl.Cl [SB-710397],%Inh,FLT3,0%
same,%Inh,FLT4; [1],7%
same,%Inh,FRK,43%
same,%Inh,FYN; [1],0%
same,%Inh,GAK; [1],29%
same,%Inh,"GCN2(Kin.Dom.2,S808G); [1]",0%
same,%Inh,GRK1,4%
same,%Inh,GRK2,0%
same,%Inh,GRK3; [1],54%
same,%Inh,GRK4; [1],0%
same,%Inh,GRK7,0%
same,%Inh,GSK3A; [1],0%
same,%Inh,GSK3B; [1],14%
same,%Inh,HASPIN,53%
same,%Inh,HCK,14%
same,%Inh,HIPK1,0%
same,%Inh,HIPK2,0%
same,%Inh,HIPK3; [1],16%
same,%Inh,HIPK4; [1],0%
same,%Inh,HPK1; [1],46%
CSc1nn2c(=O)cc(N3CCOCC3)nc2n1Cc1cccc(C(F)(F)F)c1C [GSK2363608],%Inh,FLT3,0%
same,%Inh,FLT4; [2],18% and 0%
same,%Inh,FRK,0%
same,%Inh,FYN; [2],46% and 15%
same,%Inh,GAK; [2],100% and 0%
same,%Inh,"GCN2(Kin.Dom.2,S808G); [2]",0% and 3%
same,%Inh,GRK1,0%
same,%Inh,GRK2,0%
same,%Inh,GRK3; [2],0% and 20%
same,%Inh,GRK4; [2],0% and 8%
same,%Inh,GRK7,0%
same,%Inh,GSK3A; [2],26% and 9%
same,%Inh,GSK3B; [2],12% and 25%
same,%Inh,HASPIN,0%
same,%Inh,HCK,0%
same,%Inh,HIPK1,0%
same,%Inh,HIPK2,0%
same,%Inh,HIPK3; [2],11% and 15%
same,%Inh,HIPK4; [2],0% and 18%
same,%Inh,HPK1; [2],24% and 36%
COc1ccccc1CNC(=O)c1cc(C(=O)c2ccccc2C)c[nH]1 [GSK364507],%Inh,FLT3,0%
same,%Inh,FLT4; [1],5%
same,%Inh,FRK,0%
same,%Inh,FYN; [1],42%
same,%Inh,GAK; [1],15%
same,%Inh,"GCN2(Kin.Dom.2,S808G); [1]",9%
same,%Inh,GRK1,0%
same,%Inh,GRK2,0%
same,%Inh,GRK3; [1],37%
same,%Inh,GRK4; [1],0%
same,%Inh,GRK7,0%
same,%Inh,GSK3A; [1],15%
same,%Inh,GSK3B; [1],0%
same,%Inh,HASPIN,0%
same,%Inh,HCK,0%
same,%Inh,HIPK1,0%
same,%Inh,HIPK2,0%
same,%Inh,HIPK3; [1],10%
same,%Inh,HIPK4; [1],0%
same,%Inh,HPK1; [1],26%
